# About 79,000 compounds went through this panel and 15% of them were active in at least one assay; those are over-represented in the sample as a whole. Unmarked numbers belong to inactive results. Activity calls are given as the source filed them. Rule as the data show it: active = growth inhibition above about 70%; inactive = the rest.
# Legend:
# [1] = NCI Yeast Anticancer Drug Screen. Data for the rad50 strain (AID 155);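 also: 0% = growth of vehicle-only cultures of the same strain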; conditions: S. cerevisiae rad50 strain growth inhibition, hits give high values
# In short: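 Compounds were tested on a yeast strain with an engineered DNA damage repair alteration; the reported value is growth inhibition normalised to vehicle treatment.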
# [2] = NCI Yeast Anticancer Drug Screen. Data for the mec2-1 strain (AID 157); conditions: S. cerevisiae mec2-1 strain, hits give high values
# In short: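 Mutant yeast (mec2-1) grown with compound; growth inhibition relative to vehicle control reported.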
# [3] = NCI Yeast Anticancer Drug Screen. Data for the sgs1 mgt1 strain (AID 161);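 also: 0% = growth of cultures given vehicle only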; conditions: S. cerevisiae sgs1 mgt1 strain, hits give high values
# In short: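 Compounds are added to genetically altered yeast, and growth is compared with cultures given vehicle alone to give percent inhibition.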
# [4] = NCI Yeast Anticancer Drug Screen. Data for the cln2 rad14 strain (AID 165);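 also: 0% = growth equal to vehicle treated cultures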; conditions: S. cerevisiae cln2 rad14 strain, hits give high values
# In short: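 Readout is yeast growth inhibition versus vehicle-treated controls, using a strain with cln2 and rad14 alterations exposed to compound.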
# [5] = NCI Yeast Anticancer Drug Screen. Data for the bub3 strain (AID 167); conditions: S. cerevisiae bub3 mutant strain, hits give high values
# In short: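 Growth of a checkpoint-deficient yeast mutant is measured after compound exposure. Values represent inhibition relative to vehicle.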
# [6] = NCI Yeast Anticancer Drug Screen. Data for the mlh1 rad18 strain (AID 175); conditions: S. cerevisiae mlh1 rad18 strain growth inhibition, hits give high values
# In short: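 Genetically defined yeast (DNA repair-deficient) exposed to compounds; growth inhibition determined relative to vehicle.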
# [7] = at 5.0 µM (retest, dose inferred, filed as 0.5)
# [8] = at 50.0 µM (retest, dose inferred, filed as 5.0)
Compound,"growth inhibition [1, 7]","growth inhibition [1, 8]",growth inhibition ([1]; at 50.0 µM),"growth inhibition [2, 7]","growth inhibition [2, 8]",growth inhibition ([2]; at 50.0 µM),"growth inhibition [3, 7]","growth inhibition [3, 8]",growth inhibition ([3]; at 50.0 µM),"growth inhibition [4, 7]","growth inhibition [4, 8]",growth inhibition ([4]; at 50.0 µM),"growth inhibition [5, 7]","growth inhibition [5, 8]",growth inhibition ([5]; at 50.0 µM),"growth inhibition [6, 7]","growth inhibition [6, 8]",growth inhibition ([6]; at 50.0 µM)
O=c1oc2cc(N=Cc3ccc4c(c3)OCO4)ccc2c2ccccc12,-3%,39%,80.7% (active),1%,24%,8.65%,-7%,4%,0.25%,-17%,8%,1.2%,-4%,5%,25.6%,2%,42%,24.9%
COCCN1C(=O)C2c3[nH]c4ccccc4c3C3CCC(C(C)(C)C)CC3C2C1=O (configuration not stated),-2%,98% (active),93.8% (active),-1%,98% (active),96% (active),-7%,98% (active),88.7% (active),-21%,96% (active),95.6% (active),-4%,94% (active),94.2% (active),4%,98% (active),94.5% (active)
C/C(=N/Nc1ccccc1)C(=O)O,18%,97% (active),97.8% (active),6%,88% (active),97.8% (active),11%,50%,97.7% (active),8%,96% (active),98% (active),6%,96% (active),97.4% (active),28%,98% (active),97.2% (active)
N[C@H](C(=O)O)[C@@H]1CC(Cl)=NO1,63%,97% (active),83.7% (active),98% (active),96% (active),89.8% (active),59%,96% (active),84.5% (active),68%,96% (active),85.2% (active),68%,97% (active),88.5% (active),86% (active),97% (active),84.8% (active)
CCOC(=O)C(C)(c1c(C)[nH]c2ccccc12)c1c(C)[nH]c2ccccc12,1%,96% (active),94.8% (active),-1%,94% (active),95.6% (active),3%,87% (active),95.8% (active),4%,95% (active),93% (active),6%,96% (active),95.5% (active),5%,92% (active),95.3% (active)
O=C(N/N=C/c1ccccc1)c1ccc([N+](=O)[O-])cc1,16%,15%,8.6%,-3%,6%,7.3%,22%,12%,1.15%,12%,19%,-1.35%,17%,24%,14.9%,15%,18%,1.05%
O=C1C(c2ccccc2)=[N+]([O-])c2ccccc21,2%,39%,87.4% (active),1%,98% (active),98% (active),-2%,92% (active),98.2% (active),0%,12%,73.5% (active),29%,80% (active),99.2% (active),4%,92% (active),76.3% (active)
CSC(=S)NN=C1CCCCC1,59%,97% (active),90.9% (active),47%,98% (active),88.5% (active),49%,97% (active),93.8% (active),9%,78% (active),58.6%,81% (active),97% (active),93.7% (active),55%,96% (active),90.8% (active)
CC(=O)N=C1N(/C=C2\C(=O)Oc3ccccc3C2=O)C(=O)/C(=C/c2ccco2)N1C,-12%,84% (active),97.6% (active),3%,74% (active),97.1% (active),-6%,65%,96.2% (active),-7%,24%,91% (active),-22%,76% (active),97.7% (active),-17%,61%,98.7% (active)
COc1ccc(NC(=O)CCC(NS(=O)(=O)c2ccc(C)cc2)C(=O)O)cc1 (configuration not stated),-6%,-3%,19.4%,-4%,-5%,8.6%,-7%,-23%,7.7%,-8%,-17%,10.4%,-2%,2%,51.9%,-3%,-3%,19.1%
CCCCCCCCCCCCCCCCCCOP(=O)([O-])OC1CC[N+](C)(C)CC1,93% (active),99% (active),90% (active),98% (active),99% (active),92.5% (active),98% (active),99% (active),91% (active),96% (active),99% (active),90.2% (active),97% (active),99% (active),89% (active),97% (active),99% (active),92.5% (active)
S=C1Nc2cnc3ccccc3c2SC1c1ccccc1 (configuration not stated),-5%,98% (active),87% (active),7%,98% (active),92% (active),-15%,98% (active),87.8% (active),-9%,98% (active),90.3% (active),-8%,98% (active),90.8% (active),4%,98% (active),85.3% (active)
CCS(=O)(=O)/C=C(\C#Cc1ccccc1)c1ccccc1,9%,84% (active),79.2% (active),-1%,95% (active),82.4% (active),5%,90% (active),83.7% (active),12%,81% (active),80.3% (active),11%,99% (active),87.5% (active),6%,94% (active),92.2% (active)
O=C1c2ccccc2C(O)(C#Cc2ccccc2)c2cnccc21 (configuration not stated),-6%,96% (active),97.8% (active),-5%,97% (active),98.5% (active),-1%,97% (active),98.2% (active),-11%,96% (active),97% (active),-11%,97% (active),98.2% (active),-5%,96% (active),97.8% (active)
C1CSCCCSCCCSCCCSCCCSC1,17%,24%,31.2%,8%,17%,21.4%,7%,20%,27.5%,9%,22%,47.4%,22%,28%,25.1%,15%,36%,-10.8%
CC1CN(CC(O)c2ccc(Br)cc2)CC(C)O1 (configuration not stated),13%,30%,58.5%,6%,28%,34.2%,8%,56%,66.5%,8%,46%,68.7%,12%,48%,54.6%,29%,61%,41.8%
O=C1C=CC(=Nc2cc3c(cc2Br)-c2ccccc2C3Br)O1 (configuration not stated),23%,99% (active),28.9%,20%,99% (active),79.8% (active),15%,100% (active),21.4%,6%,99% (active),-12.8%,7%,99% (active),-3.95%,26%,99% (active),28.9%
CCOc1ccc(-c2nc3ccc(-c4nc5ccc(N6CCN(C)CC6)cc5[nH]4)cc3[nH]2)cc1,28%,98% (active),88.7% (active),23%,99% (active),92.9% (active),42%,99% (active),90.2% (active),31%,52%,91.5% (active),41%,98% (active),89.1% (active),57%,98% (active),89% (active)
CCCN(CCC)C(=S)N/N=C(/C)c1ccccc1O,-8%,98% (active),77.8% (active),-29%,98% (active),85.7% (active),-29%,97% (active),87.2% (active),-26%,97% (active),86.8% (active),-58%,98% (active),89% (active),-23%,98% (active),90.8% (active)
